# Where “and” joins values, the source holds several entries; their conditions need not be identical. Equal values may be shown once. Results filed as inconclusive are left out. Where a structure was tested more than once in an assay, its records may differ in their call. Calls of active or inactive are those of the source. How the source made its calls, unless noted: active means hit-call score of the fitted dose curve at least 0.9, where 1 is the maximum; inconclusive means response in the unintended direction; inactive means score below 0.9.
# How the values were obtained:
# [1] = biological target: Retinoic acid receptor RXR-alpha (Homo sapiens) (UniProt P19793); experiment: ATG_RXRa_TRANS: Attagene TRANS-FACTORIAL HepG2 Assay for human Retinoid X Receptor alpha (RXRa) (AID 2283012)
# In short: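 Transient transfection of human HepG2 with multiple GAL4-UAS reporter constructs; 24 h compound exposure; total RNA isolated, reverse-transcribed, PCR-amplified, 6-FAM labelled, HpaI-cut, resolved by capillary electrophoresis. Positive-direction fit versus DMSO.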
# [2] = biological target: human Retinoid X Receptor beta (RXRb), RXRB (gene 6257) (UniProt P28702); experiment: ATG_RXRb_TRANS: Attagene TRANS-FACTORIAL HepG2 Assay for human Retinoid X Receptor beta (RXRb) (AID 2283013)
# In short: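 Transfect HepG2 with GAL4-UAS multi-reporter constructs (chimeric NR-Gal4, TRANS format); dose compound 24 h; isolate RNA, RT-PCR, FAM primer extension, HpaI digest; quantify by capillary electrophoresis; positive direction vs DMSO.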
# [3] = biological target: human Thyroid Receptor alpha (THRa1), THRA (gene 7067) (UniProt P10827); experiment: ATG_THRa1_TRANS: Attagene TRANS-FACTORIAL HepG2 Assay for human Thyroid Receptor alpha (THRa1) (AID 2283014)
# In short: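 HepG2 cells transiently transfected with chimeric NR-Gal4 and GAL4-UAS reporter units, dosed 24 h. Reporter mRNA quantified by RT-PCR, fluorescent labeling, HpaI digestion and capillary electrophoresis; gain-of-signal fit versus DMSO.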
# [4] = biological target: human Vitamin D Receptor (VDR), VDR (gene 7421) (UniProt P11473); experiment: ATG_VDR_TRANS: Attagene TRANS-FACTORIAL HepG2 Assay for human Vitamin D Receptor (VDR) (AID 2283022)
# In short: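 HepG2 cells were transiently transfected with GAL4-UAS reporter units and a chimeric VDR-Gal4 construct, then dosed for 24 hours. Reporter mRNA was quantified by RT-PCR, fluorescent labeling, HpaI digestion and capillary electrophoresis; gain of signal analysed vs DMSO.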
# [5] = read-out: E-selectin (Homo sapiens) (UniProt P16581); experiment: BSK_3C_Eselectin: BioMAP Diversity Plus: 3C Assay for Eselectin Biomarker Activity (AID 2283015; active means hit-call score of the fitted dose curve at least 0.9, where 1 is the maximum; inactive means score below 0.9;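 further: cell surface E-selectin protein quantified by ELISA 24 h after dosing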); conditions: primary human endothelial cells (HUVEC); actives raise or lower the signal
# In short: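 Primary human umbilical vein endothelial cells (3C system), read 24 h after compound addition; E-selectin measured by ELISA. Bidirectional curve fitting against DMSO baseline; cytotoxicity by parallel SRB total-protein staining.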
# [6] = read-out: Interleukin-1 alpha (IL1a), IL1A (gene 3552); experiment: BSK_BE3C_IL1a: BioMAP Diversity Plus: BE3C Assay for Interleukin-1 alpha (IL1a) Biomarker Activity (AID 2283016; active means hit-call score of the fitted dose curve at least 0.9, where 1 is the maximum; inactive means score below 0.9); conditions: primary human bronchial epithelial cells; actives raise or lower the signal
# In short: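 BE3C primary human bronchial epithelium; cpd 24 h; IL-1a by ELISA; bidirectional fit vs DMSO; parallel SRB (0.1% SRB, 10% TCA fix, 560 nm) for cytotoxicity.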
# [7] = read-out: Monocyte Chemoattractant Protein-1 (MCP1), CCL2 (gene 6347); experiment: BSK_3C_MCP1: BioMAP Diversity Plus: 3C Assay for Monocyte Chemoattractant Protein-1 (MCP1) Biomarker Activity (AID 2283017; active means hit-call score of the fitted dose curve at least 0.9, where 1 is the maximum; inactive means score below 0.9); conditions: primary human endothelial cells (HUVEC); actives raise or lower the signal
# In short: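 Human umbilical vein endothelial cells (3C system) exposed to chemicals for 24 h; MCP-1 quantified by ELISA against the DMSO baseline with bidirectional fitting, and parallel SRB staining used to assess cytotoxicity.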
# [8] = read-out: Monocyte Chemoattractant Protein-1 (MCP1), CCL2 (gene 6347); experiment: BSK_4H_MCP1: BioMAP Diversity Plus: 4H Assay for Monocyte Chemoattractant Protein-1 (MCP1) Biomarker Activity (AID 2283018; active means hit-call score of the fitted dose curve at least 0.9, where 1 is the maximum; inactive means score below 0.9); conditions: primary human endothelial cells (HUVEC); actives raise or lower the signal
# In short: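 ELISA read-out of MCP-1 from human vascular endothelial primary cells taken at 24 hours after compound exposure. Activity was fitted in both directions relative to DMSO, which served as negative control.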
# [9] = read-out: Human Leukocyte Antigen - DR isotype (HLADR), HLA-DRA (gene 3122); experiment: BSK_3C_HLADR: BioMAP Diversity Plus: 3C Assay for Human Leukocyte Antigen - DR isotype (HLADR) Biomarker Activity (AID 2283019; active means hit-call score of the fitted dose curve at least 0.9, where 1 is the maximum; inactive means score below 0.9;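 further: ELISA of cell-surface HLA-DR on HUVEC 24 h after dosing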); conditions: primary human endothelial cells (HUVEC); actives raise or lower the signal
# In short: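 HUVEC monoculture, HLA-DR measured by ELISA 24 h after chemical dosing. Fitted bidirectionally against DMSO baseline; parallel SRB staining assessed cytotoxicity, with 3C proliferation read by SRB at 48 h.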
# [10] = read-out: Interleukin-8 (IL8), CXCL8 (gene 3576); experiment: BSK_3C_IL8: BioMAP Diversity Plus: 3C Assay for Interleukin-8 (IL8) Biomarker Activity (AID 2283020; active means hit-call score of the fitted dose curve at least 0.9, where 1 is the maximum; inactive means score below 0.9); conditions: primary human endothelial cells (HUVEC); actives raise or lower the signal
# In short: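 ELISA read-out of IL-8 from human umbilical vein endothelium, measured 24 h after chemical dosing. Activity is expressed relative to DMSO negative control, with both increases and decreases fitted.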
# [11] = read-out: Monokine induced gamma interferon (MIG), CXCL9 (gene 4283); experiment: BSK_3C_MIG: BioMAP Diversity Plus: 3C Assay for Monokine induced gamma interferon (MIG) Biomarker Activity (AID 2283021; active means hit-call score of the fitted dose curve at least 0.9, where 1 is the maximum; inactive means score below 0.9); conditions: primary human endothelial cells (HUVEC); actives raise or lower the signal
# In short: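 Read-out is ELISA detection of MIG on human umbilical vein endothelial cells, taken 24 h after dosing. Gain or loss of signal was scored relative to DMSO controls using bidirectional curve fitting.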
# [12] = read-out: Matrix Metallopeptidase 1 (MMP1), MMP1 (gene 4312); experiment: BSK_BE3C_MMP1: BioMAP Diversity Plus: BE3C Assay for Matrix Metallopeptidase 1 (MMP1) Biomarker Activity (AID 2283024; active means hit-call score of the fitted dose curve at least 0.9, where 1 is the maximum; inactive means score below 0.9); conditions: primary human bronchial epithelial cells; actives raise or lower the signal
# In short: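 Human bronchial epithelial cells (BE3C system) exposed to compound for 24 h; MMP1 then quantified by ELISA. Activity was fitted in both directions relative to DMSO.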
# [13] = read-out: Pselectin, SELP (gene 6403); experiment: BSK_4H_Pselectin: BioMAP Diversity Plus: 4H Assay for Pselectin Biomarker Activity (AID 2283026; active means hit-call score of the fitted dose curve at least 0.9, where 1 is the maximum; inactive means score below 0.9); conditions: primary human endothelial cells (HUVEC); actives raise or lower the signal
# In short: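 ELISA read-out of P-selectin on human umbilical vein endothelium after 24 h of dosing. Values derive from bidirectional fitting relative to DMSO. Parallel SRB protein staining flagged overt cytotoxicity.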
# [14] = BSK_4H_SRB: Viability Assessment in the BioMAP Diversity Plus: 4H Assay (AID 2283027; active means hit-call score of the fitted dose curve at least 0.9, where 1 is the maximum; inactive means score below 0.9;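 further: cells exposed to compound for 24 h before staining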); conditions: primary human endothelial cells (HUVEC)
# In short: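 Human umbilical vein endothelial cells, 24 h after chemical dosing; total protein measured by 0.1% sulforhodamine B staining after 10% TCA fixation, read at 560 nm. Bidirectional fitting against DMSO.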
# [15] = BSK_BE3C_SRB: Viability Assessment in the BioMAP Diversity Plus: BE3C Assay (AID 2283028; active means hit-call score of the fitted dose curve at least 0.9, where 1 is the maximum; inactive means score below 0.9); conditions: primary human bronchial epithelial cells
# In short: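 Human bronchial epithelial primary cells in confluent culture, 24 h after chemical dosing; total protein by 0.1% SRB staining after 10% TCA fixation, read at 560 nm. Bidirectional fitting versus DMSO baseline.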
# [16] = read-out: Thrombomodulin, THBD (gene 7056); experiment: BSK_3C_Thrombomodulin: BioMAP Diversity Plus: 3C Assay for Thrombomodulin Biomarker Activity (AID 2283029; active means hit-call score of the fitted dose curve at least 0.9, where 1 is the maximum; inactive means score below 0.9); conditions: primary human endothelial cells (HUVEC); actives raise or lower the signal
# In short: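 Read-out is ELISA of thrombomodulin on human umbilical vein endothelium 24 h after chemical dosing. Gain or loss of signal is scored relative to DMSO. Overt cytotoxicity is checked in parallel cultures by sulforhodamine B staining.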
# [17] = read-out: Urokinase-type plasminogen activator receptor (uPAR), PLAUR (gene 5329); experiment: BSK_4H_uPAR: BioMAP Diversity Plus: 4H Assay for Urokinase-type plasminogen activator receptor (uPAR) Biomarker Activity (AID 2283030; active means hit-call score of the fitted dose curve at least 0.9, where 1 is the maximum; inactive means score below 0.9); conditions: primary human endothelial cells (HUVEC); actives raise or lower the signal
# In short: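 Human umbilical vein endothelial cells in the 4H system, 24 h after chemical dosing. Cell-surface uPAR measured by ELISA, fitted in both directions versus DMSO; cytotoxicity checked by SRB total protein in parallel cultures.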
# [18] = BSK_3C_Vis: BioMAP Diversity Plus: 3C Assay for Morphology Visualization (AID 2283025; active means hit-call score of the fitted dose curve at least 0.9, where 1 is the maximum; inactive means score below 0.9;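 further: fitted both ways so gain or loss versus DMSO counts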); conditions: primary human endothelial cells (HUVEC)
# In short: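 Chemicals were added to primary human umbilical vein endothelium, cells were incubated 24 h, and morphology was then visualized by light microscopy. Gain or loss of signal was fitted bidirectionally relative to DMSO.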
# Sequence of human Vitamin D Receptor (VDR), VDR (gene 7421) (P11473 whole entry, looked up, the tested form may be a part): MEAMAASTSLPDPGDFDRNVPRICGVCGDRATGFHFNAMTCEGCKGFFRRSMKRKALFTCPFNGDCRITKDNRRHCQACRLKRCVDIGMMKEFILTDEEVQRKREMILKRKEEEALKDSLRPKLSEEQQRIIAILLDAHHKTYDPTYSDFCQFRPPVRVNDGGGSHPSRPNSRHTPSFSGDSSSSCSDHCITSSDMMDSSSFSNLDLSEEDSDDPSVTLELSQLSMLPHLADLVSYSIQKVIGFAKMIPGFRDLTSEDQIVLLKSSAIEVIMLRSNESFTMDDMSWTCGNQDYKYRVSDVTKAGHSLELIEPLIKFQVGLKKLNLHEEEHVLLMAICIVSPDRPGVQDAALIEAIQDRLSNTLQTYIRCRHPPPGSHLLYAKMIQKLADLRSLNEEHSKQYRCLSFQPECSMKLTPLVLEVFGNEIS
# Sequence of E-selectin (Homo sapiens) (P16581 whole entry, looked up): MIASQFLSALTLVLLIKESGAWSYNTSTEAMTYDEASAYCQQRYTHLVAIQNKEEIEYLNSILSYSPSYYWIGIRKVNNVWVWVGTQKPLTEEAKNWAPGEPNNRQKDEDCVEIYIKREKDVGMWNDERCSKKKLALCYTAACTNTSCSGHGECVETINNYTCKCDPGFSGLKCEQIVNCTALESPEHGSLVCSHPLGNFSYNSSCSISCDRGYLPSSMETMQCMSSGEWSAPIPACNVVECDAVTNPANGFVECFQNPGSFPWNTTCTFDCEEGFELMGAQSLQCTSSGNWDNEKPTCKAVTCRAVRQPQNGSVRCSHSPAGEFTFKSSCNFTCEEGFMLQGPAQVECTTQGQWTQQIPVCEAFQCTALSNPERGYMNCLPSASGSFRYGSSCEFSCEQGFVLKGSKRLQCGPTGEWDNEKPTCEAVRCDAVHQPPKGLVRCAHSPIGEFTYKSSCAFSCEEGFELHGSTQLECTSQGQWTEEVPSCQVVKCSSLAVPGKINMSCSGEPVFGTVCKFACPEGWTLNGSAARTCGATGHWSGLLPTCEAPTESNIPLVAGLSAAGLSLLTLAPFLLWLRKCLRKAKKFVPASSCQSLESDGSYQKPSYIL
# Sequence of Retinoic acid receptor RXR-alpha (Homo sapiens) (P19793 whole entry, looked up, the tested form may be a part): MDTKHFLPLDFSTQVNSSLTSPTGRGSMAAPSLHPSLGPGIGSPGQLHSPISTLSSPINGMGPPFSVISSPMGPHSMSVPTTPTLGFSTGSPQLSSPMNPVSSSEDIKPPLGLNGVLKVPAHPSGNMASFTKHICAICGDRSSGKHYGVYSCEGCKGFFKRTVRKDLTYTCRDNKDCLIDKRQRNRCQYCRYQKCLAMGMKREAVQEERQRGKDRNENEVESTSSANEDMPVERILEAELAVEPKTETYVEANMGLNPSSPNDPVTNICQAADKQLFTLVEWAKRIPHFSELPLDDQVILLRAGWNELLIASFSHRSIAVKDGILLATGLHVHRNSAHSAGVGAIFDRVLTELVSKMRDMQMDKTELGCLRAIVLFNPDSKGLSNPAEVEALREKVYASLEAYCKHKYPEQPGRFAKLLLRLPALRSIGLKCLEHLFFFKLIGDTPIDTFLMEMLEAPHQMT
# Sequence of human Retinoid X Receptor beta (RXRb), RXRB (gene 6257) (P28702 whole entry, looked up, the tested form may be a part): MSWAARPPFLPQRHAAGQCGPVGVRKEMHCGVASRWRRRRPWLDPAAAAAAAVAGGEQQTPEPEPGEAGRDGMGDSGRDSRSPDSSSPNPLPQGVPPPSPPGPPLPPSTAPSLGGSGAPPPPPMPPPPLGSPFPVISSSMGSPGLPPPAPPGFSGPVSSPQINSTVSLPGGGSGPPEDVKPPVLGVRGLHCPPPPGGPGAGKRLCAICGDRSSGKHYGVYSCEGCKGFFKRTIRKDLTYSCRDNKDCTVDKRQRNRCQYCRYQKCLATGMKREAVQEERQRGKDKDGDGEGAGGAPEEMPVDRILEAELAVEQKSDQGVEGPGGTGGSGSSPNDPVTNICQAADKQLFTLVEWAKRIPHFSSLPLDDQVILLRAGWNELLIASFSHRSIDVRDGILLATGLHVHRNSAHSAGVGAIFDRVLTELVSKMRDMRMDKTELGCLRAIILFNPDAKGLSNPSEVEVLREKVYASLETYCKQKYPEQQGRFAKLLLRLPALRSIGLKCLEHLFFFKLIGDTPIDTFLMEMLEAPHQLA
# Sequence of human Thyroid Receptor alpha (THRa1), THRA (gene 7067) (P10827 whole entry, looked up, the tested form may be a part): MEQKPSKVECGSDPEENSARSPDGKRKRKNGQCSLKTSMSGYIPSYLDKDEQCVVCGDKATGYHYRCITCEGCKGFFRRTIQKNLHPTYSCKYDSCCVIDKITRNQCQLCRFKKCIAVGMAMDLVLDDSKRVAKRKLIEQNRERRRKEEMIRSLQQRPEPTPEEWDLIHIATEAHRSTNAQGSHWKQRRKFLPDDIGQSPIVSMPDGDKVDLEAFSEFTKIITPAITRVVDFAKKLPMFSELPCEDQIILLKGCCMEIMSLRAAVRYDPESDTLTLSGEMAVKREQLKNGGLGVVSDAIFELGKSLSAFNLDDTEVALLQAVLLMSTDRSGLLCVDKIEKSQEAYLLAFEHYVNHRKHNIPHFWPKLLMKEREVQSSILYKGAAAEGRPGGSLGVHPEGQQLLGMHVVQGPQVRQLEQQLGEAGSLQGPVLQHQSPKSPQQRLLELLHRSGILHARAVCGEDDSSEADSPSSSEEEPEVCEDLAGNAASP
smiles,measurement,setting,value
C[C@H](CCC(=O)NCC(=O)O)[C@H]1CC[C@H]2[C@@H]3[C@H](O)C[C@@H]4C[C@H](O)CC[C@]4(C)[C@H]3C[C@H](O)[C@]12C,outcome,[1],inactive
same,outcome,[2],inactive
same,AC50,[3],68.7 µM (active)
same,outcome,[4],inactive
Nc1c(S(=O)(=O)O)cc(Br)c2c1C(=O)c1ccccc1C2=O,outcome,[1],inactive
same,outcome,[2],inactive
same,outcome,[3],inactive
same,outcome,[4],inactive
Nc1ccc(N)c2c1C(=O)c1ccccc1C2=O,outcome,[1],inactive
same,outcome,[2],inactive
same,outcome,[3],inactive
same,outcome,[4],inactive
Nc1c(Cl)cc(Cl)cc1[N+](=O)[O-],outcome,[1],inactive
same,outcome,[2],inactive
same,outcome,[3],inactive
same,outcome,[4],inactive
CCCCCCCCCCCCN1CCCCCC1=O,outcome,[1],inactive
same,outcome,[2],inactive
same,outcome,[3],inactive
same,outcome,[4],inactive
O=C(O)CNc1ccccc1,outcome,[1],inactive
same,outcome,[2],inactive
same,outcome,[3],inactive
same,outcome,[4],inactive
CN(C)CCOc1ccc(/C(=C(/CCCl)c2ccccc2)c2ccccc2)cc1,outcome,[1],inactive
same,outcome,[2],inactive
same,outcome,[3],inactive
CC(C)(CO)[C@@H](O)C(=O)NCCC(=O)O,outcome,[1],inactive
same,outcome,[2],inactive
same,outcome,[3],inactive
CC(C)C(OC(=O)c1ccccc1)C(C)(C)COC(=O)c1ccccc1 (configuration not stated),outcome,[1],inactive
same,AC50,[2],25.4 µM (active)
same,outcome,[3],inactive
same,outcome,[4],inactive
CCOC(=O)C(C#N)=C(c1ccccc1)c1ccccc1,outcome,[1],inactive
same,AC50,[2],26.6 µM (active)
same,outcome,[3],inactive
same,outcome,[5],inactive
same,outcome,[6],inactive
same,outcome,[7],inactive
same,AC50,[8],1 µM (active)
same,outcome,[8],inactive
same,outcome,[9],inactive
same,outcome,[10],inactive
same,outcome,[11],inactive
same,AC50,[12],25.2 µM (active) and 31.1 µM (active)
same,outcome,[13],inactive
same,outcome,[14],inactive
same,outcome,[15],inactive
same,AC50,[16],8.14 µM (active)
same,outcome,[16],inactive
same,outcome,[17],inactive
CC1(C)C(=O)N(Cl)C(=O)N1Br,outcome,[1],inactive
same,outcome,[2],inactive
same,outcome,[3],inactive
Nc1ccc2cc(S(=O)(=O)O)cc(O)c2c1N=Nc1ccccc1C(F)(F)F,AC50,[1],78 µM (active)
same,AC50,[2],14.8 µM (active)
same,outcome,[3],inactive
same,outcome,[4],inactive
Cc1cc(C)nc(NS(=O)(=O)c2ccc(N)cc2)n1,outcome,[1],inactive
same,outcome,[2],inactive
same,outcome,[3],inactive
COC(=O)Nc1ccc(Cl)c(Cl)c1,outcome,[1],inactive
same,AC50,[2],45.1 µM (active)
same,outcome,[3],inactive
same,outcome,[4],inactive
CS(=O)(=O)c1ccc(C2=C(c3ccccc3)C(=O)OC2)cc1,outcome,[1],inactive
same,outcome,[2],inactive
same,outcome,[3],inactive
same,outcome,[5],inactive
same,outcome,[6],inactive
same,outcome,[7],inactive
same,outcome,[8],inactive
same,outcome,[9],inactive
same,outcome,[10],inactive
same,outcome,[12],inactive
same,outcome,[18],inactive
same,outcome,[13],inactive
same,outcome,[14],inactive
same,outcome,[15],inactive
same,outcome,[16],inactive
same,outcome,[17],inactive

# Source: PubChem BioAssay (EPA / NIEHS)
